Assay [1] in a line: growth inhibition of DIPG glioma cells, dose response, cell-based, SU-DIPG-XVII, MIPE5.0, CellTiter-Glo, qHTS (AID 1347060; cut-off not given, nearly all actives have AC50 up to about 26 µM;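 on AC50: cells exposed to compound for 48 hours before viability readout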). The settings on record: SU-DIPG-XVII viability, CellTiter-Glo ATP luminescence.
Assay [2] can be described thus: growth inhibition of DIPG glioma cells, dose response, cell-based, JHH-DIPG-1, MIPE4.0, CellTiter-Glo, qHTS (AID 1347062; cut-off not given, nearly all actives have AC50 up to about 27 µM;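 on AC50: cells exposed to compound for two days before readout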). The settings on record: JHH-DIPG-1 viability, CellTiter-Glo ATP luminescence.
A short description of assay [3]: growth inhibition of DIPG glioma cells, dose response, cell-based, SU-DIPG-IV, MIPE4.0, CellTiter-Glo, qHTS (AID 1347063; cut-off not given, nearly all actives have AC50 up to about 30 µM;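 further: compound exposure lasted 48 hours before the viability readout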). As to conditions: SU-DIPG-IV viability, CellTiter-Glo ATP luminescence. (ATP-based viability assays read luminescence as a measure of living cells.)
The nature of assay [4]: growth inhibition of DIPG glioma cells, dose response, cell-based, SU-DIPG-XIII, MIPE5.0, CellTiter-Glo, qHTS (AID 1347064; cut-off not given, nearly all actives have AC50 up to about 23 µM;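 on AC50: cells exposed to compound for 48 hours before the viability read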). As to conditions: SU-DIPG-XIII viability, CellTiter-Glo ATP luminescence.
Assay [5] is described as follows: viability loss in pontine glioma line – cell-based, SU-DIPG-XXV, MIPE5.0, CellTiter-Glo, qHTS, dose response (AID 1347065; cut-off not given, nearly all actives have AC50 up to about 26 µM;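 further: cells exposed to compound for 48 hours before ATP readout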). As to conditions: CellTiter-Glo ATP luminescence.
Assay [6] is described as follows: SU-DIPG-VI glioma cell viability, MIPE4.0 library, CellTiter-Glo luminescence, qHTS (AID 1347066; cut-off not given, nearly all actives have AC50 up to about 30 µM;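 further: cells exposed to compound for 48 hours before readout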). As to conditions: CellTiter-Glo ATP luminescence.
The nature of assay [7]: JHH-DIPG-1 glioma cell viability, MIPE5.0 library, CellTiter-Glo luminescence, qHTS (AID 1347067; cut-off not given, nearly all actives have AC50 up to about 26 µM;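 further: cells exposed to compound for 48 hours before readout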). The settings on record: JHH-DIPG-1 glioma viability, CellTiter-Glo ATP luminescence.
The nature of assay [8]: SU-DIPG-XXV glioma cell viability, MIPE5.0 library, qHTS (AID 1347068; cut-off not given, nearly all actives have IC50 up to about 30 µM;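 on IC50: cells exposed to compound for 48 hours before viability readout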). Background: In qHTS, concentration-response curves come from the screen itself.
Assay [9] can be described thus: sensitizers of A549 cells to miR-34 induction, primary screen, imaging, A549 dox-inducible miR-34, nuclei and caspase counts (AID 1347080;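 active means compounds whose cell count with miR-34 switched on is under 0.7 times the count with it off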). As to conditions: A549 miR-34 inducible, Hoechst nuclei count, 48 h.
Assay [10] is described as follows: modifiers of HSF1 nuclear foci, imaging, Selleck Cancer Library (AID 1347162; in the data active means plate-normalised HSF1 focus index below about 0.46). The settings on record: human cells, at 10 µM; SSMD: measured here: HSF1 foci SSMD mean; cell count: measured here: cell number; plate-normalised HSF1 focus index: stronger effect = lower value.
Assay [11] in a line: survival rescue of mitochondrial mutant cells in low glucose, primary screen, MELAS cybrids, Rieske KO mouse fibroblasts, CellTiter-Glo (AID 1508586;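 active means mean z-score across replicates of 1.96 or higher in either the MELAS or the Rieske mutant cell line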;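 further: z relative to plate mean and SD of compound and empty wells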).
The nature of assay [12]: ovarian cancer cell viability with rucaparib, profiling panel, oncology-focused library, rucaparib conditional (AID 1508598). The settings on record: patient-derived ovarian cancer cells, CellTiter-Glo viability, 144 h, stronger effect = lower value.
Assay [13] is described as follows: growth inhibition of DIPG glioma cells, dose response, cell-based, SU-DIPG-XIII, MIPE4.0, CellTiter-Glo, qHTS (AID 1347061; cut-off not given, nearly all actives have AC50 up to about 37 µM;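 further: cells exposed to compound for 48 hours before readout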). As to conditions: SU-DIPG-XIII viability, CellTiter-Glo ATP luminescence.
Where [14] appears, read: stronger effect = lower value, cell number ratio, induced over uninduced.
Setting [15] is: measured here: relative caspase fold change +Dox/-Dox.
Setting [16] is: measured here: total cells with miR-34 induction, stronger effect = lower value.
The mark [17] stands for this setting: measured here: total cells without miR-34 induction.
Where [18] appears, read: MELAS cybrid survival, CellTiter-Glo 48 h, stronger effect = higher value.
Where [19] appears, read: Rieske KO mouse fibroblast survival, CellTiter-Glo 72 h.

The text below walks through data of PubChem BioAssay.

Each structure is given as a SMILES string. Results filed as inconclusive are left out. Calls of active or inactive are those of the source.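 How the source made its calls, unless noted: active means normalized viability below 100% at a tested concentration; inactive means the rest.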

A word on the AC50: it is the midpoint of the concentration-response curve, whichever way the signal moves. Usually IC50 stands for the midpoint of a concentration-inhibition curve. As usually defined, the viability is a read-out of living cells in per cent, often relative to untreated cells. In the case of `CC1(COc2ccc3c(c2)ncn3-c2ccc3cccc(N4CCC(N)CC4)c3n2)COC1`, the AC50 in assay [1] was 9.34 µM (active); in assay [2], 0.332 µM (active); in assay [3], 1.18 µM (active); in assay [4], 10.5 µM (active); in [5] it was 8.33 µM (active); in assay [6], 23.5 µM (active). Besides, the AC50 in assay [7] is 13.2 µM (active). The IC50 in [8] is 26.3 µM (active). The fold change in assay [9] (setting [14]) is 0.944 (inactive); in assay [9] (setting [15]) it was 1.21. In addition, the cell count in [9] (setting [16]) was 1330; in [9] (setting [17]), 1400; in assay [10] it was 7140. This molecule also gave an SSMD in assay [10] of -2.3. Besides, the plate-normalised HSF1 focus index in assay [10] was 0.92 (inactive). In addition, the z-score in assay [11] (setting [18]) is 0.899 (inactive); in assay [11] (setting [19]) it was -3.35. For the same molecule, the viability in assay [12] (at 0.000305 µM, OCI-C5x cells, with rucaparib 10 µM, 100% = cells with rucaparib alone) is 110% (inactive); in assay [12] (at 0.000305 µM, OCI-C5x cells, without rucaparib), 122% (inactive); in assay [12] (at 0.000305 µM, OCI-P5x cells, with rucaparib 20 µM, 100% = cells with rucaparib alone), 122% (inactive); in assay [12] (at 0.000305 µM, OCI-P5x cells, without rucaparib), 113% (inactive); in [12] (at 0.00122 µM, OCI-C5x cells, with rucaparib 10 µM, 100% = cells with rucaparib alone) it was 115% (inactive); in [12] (at 0.00122 µM, OCI-C5x cells, without rucaparib), 125% (inactive). Moreover, the viability in assay [12] (at 0.00122 µM, OCI-P5x cells, with rucaparib 20 µM, 100% = cells with rucaparib alone) was 119% (inactive); in [12] (at 0.00122 µM, OCI-P5x cells, without rucaparib) it was 120% (inactive); in [12] (at 0.00488 µM, OCI-C5x cells, with rucaparib 10 µM, 100% = cells with rucaparib alone), 111% (inactive); in assay [12] (at 0.00488 µM, OCI-C5x cells, without rucaparib), 121% (inactive); in assay [12] (at 0.00488 µM, OCI-P5x cells, with rucaparib 20 µM, 100% = cells with rucaparib alone), 120% (inactive); in assay [12] (at 0.00488 µM, OCI-P5x cells, without rucaparib), 117% (inactive). For the same molecule, the viability in assay [12] (at 0.0195 µM, OCI-C5x cells, with rucaparib 10 µM, 100% = cells with rucaparib alone) was 115% (inactive); in assay [12] (at 0.0195 µM, OCI-C5x cells, without rucaparib) it was 127% (inactive); in [12] (at 0.0195 µM, OCI-P5x cells, with rucaparib 20 µM, 100% = cells with rucaparib alone), 119% (inactive); in assay [12] (at 0.0195 µM, OCI-P5x cells, without rucaparib), 127% (inactive); in [12] (at 0.0781 µM, OCI-C5x cells, with rucaparib 10 µM, 100% = cells with rucaparib alone) it was 119% (inactive); in assay [12] (at 0.0781 µM, OCI-C5x cells, without rucaparib), 130% (inactive). The viability in assay [12] (at 0.0781 µM, OCI-P5x cells, with rucaparib 20 µM, 100% = cells with rucaparib alone) was 131% (inactive); in assay [12] (at 0.0781 µM, OCI-P5x cells, without rucaparib) it was 120% (inactive); in assay [12] (at 0.313 µM, OCI-C5x cells, with rucaparib 10 µM, 100% = cells with rucaparib alone), 116% (inactive); in assay [12] (at 0.313 µM, OCI-C5x cells, without rucaparib) it was 137% (inactive); in assay [12] (at 0.313 µM, OCI-P5x cells, with rucaparib 20 µM, 100% = cells with rucaparib alone) it was 129% (inactive); in assay [12] (at 0.313 µM, OCI-P5x cells, without rucaparib) it was 123% (inactive). Besides, the viability in assay [12] (at 1.25 µM, OCI-C5x cells, with rucaparib 10 µM, 100% = cells with rucaparib alone) is 102% (inactive); in assay [12] (at 1.25 µM, OCI-C5x cells, without rucaparib), 131% (inactive); in assay [12] (at 1.25 µM, OCI-P5x cells, with rucaparib 20 µM, 100% = cells with rucaparib alone) it was 142% (inactive); in [12] (at 1.25 µM, OCI-P5x cells, without rucaparib), 119% (inactive); in assay [12] (at 5 µM, OCI-C5x cells, with rucaparib 10 µM, 100% = cells with rucaparib alone), 77.3% (active); in assay [12] (at 5 µM, OCI-C5x cells, without rucaparib), 77.6% (active). Besides, the viability is 4.5% (active) in assay [12] (at 5 µM, OCI-P5x cells, with rucaparib 20 µM, 100% = cells with rucaparib alone) and 81.8% (active) in [12] (at 5 µM, OCI-P5x cells, without rucaparib).
In the case of `Cc1ccc(Nc2cc(-c3cccc(N4C(=O)c5ccccc5C4=O)c3)ncn2)cc1NS(C)(=O)=O`, the AC50 in assay [1] was 20.9 µM (active); in assay [3] it was 18.7 µM (active). Also, the result in assay [2] was inactive.
With `O=C1CCCC(=O)C1C(=O)c1ccc(C(F)(F)F)cc1[N+](=O)[O-]`, the molecule was classed as inactive in assay [1], in assay [2], in assay [3], in assay [4], in [5] and in assay [6]. Besides, the molecule was classed as inactive in assay [7] and in [8].
With `CSc1cccc(Nc2ncc3cc(-c4c(Cl)cccc4Cl)c(=O)n(C)c3n2)c1`, the AC50 in [1] was 1.48 µM (active); in assay [5], 1.05 µM (active); in [7], 1.18 µM (active). Moreover, the result in assay [13] was inactive.
As for `CC(C)n1c(/C=C/[C@H](O)C[C@H](O)CC(=O)O)c(-c2ccc(F)cc2)c2ccccc21`, the concentration at half-maximal activity (AC50) in [1] is 8.33 µM (active). Also, the call in assay [13], in [6] and in [8] was inactive. Further, the figures for the fold change in [9] (setting [14]) and in assay [9] (setting [15]) were 1.07 (inactive) and 0.873, respectively. Further, the cell count in assay [9] (setting [16]) turned out to be 1670; in assay [9] (setting [17]), 1560. For the same molecule, the z-score in assay [11] (setting [18]) is -2.58 (inactive); in [11] (setting [19]), 0.0762.
For `Cc1cc(SCc2sc(-c3ccc(C(F)(F)F)cc3)nc2C)ccc1OCC(=O)O`, the molecule was classed as inactive in assay [1], in assay [2], in [3], in [4], in [5] and in assay [6]. Further, the result in assay [7] and in assay [8] was inactive.
